# Test results: ChEMBL document CHEMBL3988442, “University of Dundee, Small-Polar-MMV Screening Library” (2021)
# The whole screen tested about 38,000 compounds, of which about 1,200 (3.2%) showed an effect of 50% or more. The median lay at about -58%. The list comes from a sample in which strong results are over-represented; it also holds similar structures and randomly drawn compounds.
# System: Plasmodium falciparum
# Assay: Calibr Malaria Delayed Death Assay SOP
# Type: functional, organism-based
# Design: scale not given: in the data most compounds retested in dose-response had high values
# Details: concentration 4.99e-06 (unit not given; other assays of the set use mol/L)
row,SMILES,Percent Effect
1,CN1[C@H](Cn2cccn2)C[C@@H]2CN(C(=O)Cc3cccs3)CC[C@@H]21,-36.35%
2,O=C(O)C(F)(F)F.c1cnc(N2C[C@H]3CCN(CC4CC4)C[C@H]3C2)cn1,16.16%
3,CN(C)c1ncccc1CNS(=O)(=O)c1cc(F)ccc1F,-126.3%
4,Cc1nccc(-c2cccc(NCC(=O)N3CCOC(C)C3)c2)n1 (stereo not drawn),-139.7%
5,Cc1ccc(NC2CCN(C(=O)COc3cccc(F)c3)CC2)nn1,-0.3434%
6,Cn1cc(CN2CCCC(CCc3ccc(F)cc3)C2)cn1 (stereo not drawn),73.58%
7,Cl.Cl.Fc1ccc2c(c1)C1(CCNCC1)CC2NC1CC1 (stereo not drawn),82.19%
8,O=S(=O)(NCCCn1cccn1)c1ccc2c(c1)CCC2,-131.9%
9,NC(=O)CCC1CCCN(c2ccnc3cc(F)ccc23)C1 (stereo not drawn),82.57%
10,O=C1NCCCCC1NCc1csc(-c2ccsc2)n1 (stereo not drawn),-129.5%
11,CCN1CCN(S(=O)(=O)c2cc(C)c(C)cc2Br)CC1,25.52%
12,CN(C(=O)c1cccnc1)C1CCCN(CCc2ccccc2)C1 (stereo not drawn),-66.95%
13,CC(C)c1nnc2sc(CC3CN(C(C)C)CCO3)nn12 (stereo not drawn),-105.6%
14,Cc1cc(CNc2cncc(C(=O)N(C)C)n2)c2[nH]c(C)c(C)c2c1,-64.7%
15,CC(C)n1ccnc1C1CCN(C(=O)c2ccccc2)CC1,-13.68%
16,Cc1[nH]c(=O)[nH]c(=O)c1CN1CCCC(CCc2ccccc2)C1 (stereo not drawn),-20.63%
17,O=C(Nc1cccnc1N1CCSCC1)c1ccc2c(c1)CCC2,-3.12%
18,COc1cc(N2C[C@@H]3COC[C@]3(COCc3ccccn3)C2)ncn1.O=C(O)C(F)(F)F.O=C(O)C(F)(F)F,-135.9%
19,COc1cc(N2CCC3(CCCN(Cc4ccccn4)C3)C2)ncn1.O=C(O)C(F)(F)F (stereo not drawn),-7.04%
20,NC(=O)N1CCCC(C(=O)NCc2ccccc2OC(F)(F)F)C1 (stereo not drawn),-135.5%
21,CCC(CNC(=O)c1ccccc1Br)N1CCc2ccccc2C1 (stereo not drawn),39.24%
22,CCOc1ccnc(N2CCCN(c3nc(CC)ns3)CC2)n1,-65.97%

row,SMILES,Percent Effect
1,COc1ccccc1S(=O)(=O)Nc1cnc(O)cc1C,-22.04%
2,CC(C)(C)OCC1CN(CC2CC2)S(=O)(=O)c2cnccc2O1 (stereo not drawn),-18.82%
3,CN1CC(C(=O)N2CCN(c3cccc(Cl)c3)C(=O)C2)NC1=O (stereo not drawn),-61.36%
4,CCc1ccccc1CNC(=O)CNCC(F)(F)F,-137.2%
5,COc1c(CNCCc2c[nH]c3cc(F)ccc23)c(C)nn1C,49.69%
6,Cn1cncc1CNC1CC2(CCN(CC3CC3)CC2)c2ccccc21.O=C(O)C(F)(F)F.O=C(O)C(F)(F)F (stereo not drawn),-88.17%
7,c1ccc(CN2CCCC2)c(CNc2cncc3nnnn23)c1,60.42%
8,COCC1CN(Cc2ccsc2)Cc2cnn(C)c21 (stereo not drawn),-44.18%
9,CCNc1ncc2c(n1)CN(c1ccc(Cl)cc1)C2=O,-180.2%
10,Cc1nccn1C1CCCN(C(=O)c2cccc3c2OCO3)C1 (stereo not drawn),-58.82%
11,CC(=O)N1CCO[C@@H]2CN(Cc3ccccc3Cl)C[C@@H]2C1.O=C(O)C(F)(F)F,-110.8%
12,O=C(Cn1cc(C2CC2)nn1)N(Cc1ccco1)Cc1cccs1,-76.11%
13,O=C(O)C(F)(F)F.O=C(O)C(F)(F)F.O=C(c1cccnc1)N1CCN2C[C@H](OCc3ccccc3)C[C@H]2C1,-25.13%
14,CC(=O)c1cc2ncc(C(=O)NC3CC3)cc2[nH]1,-111.2%
15,Cc1nc(N2CCN(C(=O)NCc3cscn3)CC2)sc1C,-173%
16,CN(Cc1cc(Br)cn1C)C(=O)c1cccnc1,-12.65%
17,CN(C)c1nc(N)nc(CN2CCC(c3ccccc3)CC2)n1,80.66%
18,Cc1ccc(C(CNCC2CC2)N2CCOCC2)s1 (stereo not drawn),23.83%
19,CCOC(=O)C1(CCOC)CCN(Cc2nccn2CC)CC1,-18.48%
20,Cn1ccnc1CN1CCN(CC(O)c2ccc(F)c(F)c2)CC1 (stereo not drawn),-68.2%
21,CN(Cc1ccco1)[C@@H]1CN(Cc2nccs2)C[C@@H]2CCCO[C@@H]21.O=C(O)C(F)(F)F.O=C(O)C(F)(F)F,29.14%
22,CCC[C@@H]1CN(C(=O)c2conc2-c2ccccc2)C[C@H]1N(C)C,50.45%

row,SMILES,Percent Effect
1,CCc1nnc(CN2CCN(c3cccc(OC)c3)C(=O)C2)o1,-165.5%
2,CNS(=O)(=O)c1cccc(C(C)NCc2cccc(C)c2C)c1 (stereo not drawn),68.88%
3,CC(=O)Nc1nc(CS(=O)(=O)Cc2ccccc2)cs1,-16.97%
4,c1cc(-c2c[nH]nc2C2CCCCC2)nc(N2CCCCCC2)n1,-3.373%
5,Cc1nnc(C2CCN(C(=O)c3ccsc3)CC2)s1,-17.33%
6,CO[C@H]1CNC[C@@H]1NC(=O)c1cc(C)nc2c(C)cc(C)cc12,73.93%
7,N#Cc1ccc(CNC2CCN(CCc3ccncc3)CC2)cc1,54.87%
8,Cc1ccc2nc(C(=O)N3CC(c4cccnc4)C3)cn2c1,-27.83%
9,Cn1cccc1C(=O)N1CCn2nnc(COc3cccnc3)c2C1.O=C(O)C(F)(F)F,-3.271%
10,Cc1ccc(C(CNCc2ncc[nH]2)N2CCOCC2)s1 (stereo not drawn),32.72%
11,Cc1nc2c(c(N3CCC(CCn4cccn4)CC3)n1)CCNCC2,39.53%
12,CC(c1ccc(F)cc1F)N1CCN(CCC(=O)NC(N)=O)CC1 (stereo not drawn),63.51%
13,CS(=O)(=O)c1ccc(CNC(=O)NCc2cc[nH]n2)cc1,-45.13%
14,COCCO[C@H]1CCN(Cc2cccnc2)[C@H]1Cc1cccnc1.O=C(O)C(F)(F)F.O=C(O)C(F)(F)F.O=C(O)C(F)(F)F,3.1%
15,O=C(C1CCOC1)N1CCC2(CCN(Cc3nccs3)C2)CC1 (stereo not drawn),-29.96%
16,NC(=O)c1c(SCCN2CCCCC2)sc2c(O)cc(=O)[nH]c12,1.518%
17,CCOCC(=O)NCCc1nc(C2CC2)cc(C(F)(F)F)n1,-127.5%
18,CC(c1ccc(-n2cncn2)cc1)N(C)Cc1ccccn1 (stereo not drawn),-93.37%
19,Cc1noc(C)c1CN1CC[C@H]2OCC[C@@]2(C(=O)NCC2CC2)C1.O=C(O)C(F)(F)F,-150.6%
20,COC(=O)C1CN(Cc2nc(-c3ccccc3)cs2)C[C@@H](C)O1 (stereo partly drawn),-63.3%
21,O=C(C1CCCCC1)N1CCC(c2n[nH]c3nccnc23)CC1,-76.32%
22,CCc1ccc(CN2CCNC(C(=O)N3CCN(C)CC3)C2)o1 (stereo not drawn),-22.63%

row,SMILES,Percent Effect
1,N#CC1(C(=O)N2CCOC(c3ccc(F)cc3)C2)CCCC1 (stereo not drawn),-26.56%
2,O=C(CC1CCc2ccccc21)N1CCC(O)(Cn2ccnc2)CC1 (stereo not drawn),-24.52%
3,CC[C@H]1CN2CC[C@H]1C[C@@H]2CNC(=O)Nc1cccc(C(F)(F)F)c1,-88.31%
4,O=c1n(CCNCc2ccc3ccccc3c2)nc2ccccn12,-86.86%
5,N#Cc1ccc(CNC(=O)NC2CCN(CC(F)(F)F)C2)cc1 (stereo not drawn),-80.57%
6,O=C(O)C(F)(F)F.O=C(O)C(F)(F)F.c1cnc(N2CCC3(CCN(CC4CCOCC4)CC3)C2)nc1,-33.73%
7,CCOC(=O)CN(C)Cc1cnc(C)s1,-144.9%
8,NC(=O)c1ccc(N2CCCCC2)c(NC(=O)c2ccc(Br)cc2)c1,70.21%
9,NCc1n[nH]c(-c2cccc(F)c2)n1,-72.36%
10,CC(=O)N1CCC2(CC1)CC(NC(=O)N(C)C)c1cc(C)ccc12 (stereo not drawn),-69.21%
11,O=C(O)C(F)(F)F.O=C(O)C(F)(F)F.c1cncc(OC[C@]23COC[C@H]2CN(C2CCOCC2)C3)c1,-14.64%
12,CN(C)C1Cc2ccccc2N(S(=O)(=O)c2cccc(C#N)c2)C1 (stereo not drawn),75.93%
13,Cc1c(C)n(Cc2ccccn2)c2nc3c(c(N)c12)CCCC3,45.51%
14,CC(C)C(C)NC(=O)CNc1cc2c(cc1Cl)NC(=O)CO2 (stereo not drawn),-65.88%
15,CC(C)N1CCCC2(CCN(c3nccc(C(F)(F)F)n3)C2)C1=O (stereo not drawn),-74.1%
16,O=C(NC[C@H]1OC[C@@H](N(CC2CC2)CC2CC2)[C@@H]1O)Nc1ccccc1,64.49%
17,COCCn1ccnc1C1CCN(C(=O)CSc2nnc(C)s2)CC1,-110.9%
18,Cc1nc(CCNC(=O)NCC(c2ccco2)N(C)C)cs1 (stereo not drawn),-71.79%
19,CCc1[nH]c2c(CNc3cncc(C(=O)OC)n3)cc(C)cc2c1C,-28.2%
20,Cc1cc(C)c(Cn2cncn2)cc1CN1CCC(CN)C1 (stereo not drawn),68.64%
21,Cc1cccc(CN2CCC(NCC3CNc4cc(C)nn4C3)CC2)c1 (stereo not drawn),85.82%
22,O=C(c1cccs1)N1CC[C@H](O)[C@@H]1Cc1ccccc1,-5.522%
